Experiments:
Test in all cases: PBM binding z-score (relative to random genomic background probes); higher = stronger binding; sequences stand for … in GC…GCGATTGACAGCGTAGAATGAAGG
[1] = test system: PPARg:RXRa DBDmut IVT, anti-RXR (DBD mutation: RXRa K156A/R161A, NR concentration 270 nM, RXRa partner concentration 90 nM)
Method in brief: (§1)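 Scanned fluorescence from custom Agilent 4×180K protein-binding microarrays was regression-normalized. Binding z-scores use random background probes as reference. Ligand-free nuclear receptor dimers were incubated on the arrays for 1 h and detected with antibodies against each partner (one per run).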

[2] = test system: PPARg:RXRa IVT, anti-PPARg (NR concentration 270 nM, RXRa partner concentration 90 nM)
Method in brief: as §1

[3] = test system: PPARg DBDmut:RXRa IVT, anti-PPARg (DBD mutation: PPARg1 K132A/R137A, NR concentration 270 nM, RXRa partner concentration 90 nM)
Method in brief: as §1

[4] = test system: PPARg DBDmut IVT, anti-PPARg (DBD mutation: PPARg1 K132A/R137A, NR concentration 270 nM)
Method in brief: as §1

[5] = test system: PPARg homodimer (NR concentration 180 nM)
Method in brief: as §1

[6] = test system: PXR:RXRa (NR concentration 270 nM, RXRa partner concentration 90 nM)
Method in brief: as §1

[7] = test system: PXR homodimer (NR concentration 270 nM)
Method in brief: as §1

[8] = test system: RARa:RXR (NR concentration 270 nM, RXRa partner concentration 90 nM)
Method in brief: as §1

[9] = test system: RARa homodimer (NR concentration 270 nM)
Method in brief: as §1

[10] = test system: RARb:RXRa (NR concentration 270 nM, RXRa partner concentration 90 nM)
Method in brief: as §1

[11] = test system: RARb homodimer (NR concentration 270 nM)
Method in brief: as §1

[12] = test system: RARg:RXRa (NR concentration 270 nM, RXRa partner concentration 90 nM)
Method in brief: as §1

[13] = test system: RARg homodimer (NR concentration 270 nM)
Method in brief: as §1

[14] = test system: RXRa DBDmut IVT, anti-RXR (DBD mutation: RXRa K156A/R161A, NR concentration 90 nM)
Method in brief: as §1

[15] = test system: RXRa homodimer (NR concentration 180 nM)
Method in brief: as §1

[16] = test system: THRa:RXRa (NR concentration 90 nM, RXRa partner concentration 90 nM)
Method in brief: as §1

[17] = test system: THRa homodimer (NR concentration 90 nM)
Method in brief: as §1

[18] = test system: VDR homodimer (NR concentration 270 nM)
Method in brief: as §1

Sequence | PBM binding z-score [1] | PBM binding z-score [2] | PBM binding z-score [3] | PBM binding z-score [4] | PBM binding z-score [5] | PBM binding z-score [6] | PBM binding z-score [7] | PBM binding z-score [8] | PBM binding z-score [9] | PBM binding z-score [10] | PBM binding z-score [11] | PBM binding z-score [12] | PBM binding z-score [13] | PBM binding z-score [14] | PBM binding z-score [15] | PBM binding z-score [16] | PBM binding z-score [17] | PBM binding z-score [18]
CGGACTAGGTCATTGACAGGACAGTGAATAGTAA | 7.36 | 7.62 | 1.48 | 0.689 | 1.1 | 1.6 | 0.0677 | 2.12 | 0.305 | 3.53 | 2.48 | 4.64 | 4.39 | 2.41 | 2.38 | 2.85 | 0.733 | 1.23
GGAACGAGGGCAAAGTTGAGAGCATCTGTCGACG | 4.15 | 4.7 | 0.813 | 0.305 | 0.644 | 1.42 | -0.0151 | 2.15 | -0.358 | 2.61 | 1.51 | 2.51 | 1.87 | 2.46 | 2.33 | 1.53 | -0.419 | 1.38
AGAACGAGGGCAATGAGTTTATAGCACGGGTGGC | 3.6 | 2.75 | 0.304 | -0.00705 | -0.116 | 4.31 | 12.1 | 0.403 | -0.186 | 2.44 | 1.18 | 1.27 | 1.88 | 2.91 | 0.965 | 0.983 | -0.489 | 5.83
GCTCGGTGGACAAGGTCAGAGCTTTGTCCGTAGA | 0.124 | 0.413 | -1.69 | -0.301 | 0.136 | 1.68 | -0.455 | 2.25 | -0.966 | 2.68 | 2.7 | 2.44 | 2.14 | 0.246 | 1.96 | 2.48 | 1.14 | 0.24
AGTCCAAGTTCATCTAGGTAACGTAAGATATGCT | 0.673 | 2.16 | 1.06 | 0.824 | 1.01 | 3.95 | 5.64 | 1.67 | 0.0751 | 3.3 | 2.25 | 2.91 | 3.37 | 4.78 | 2.26 | 2.76 | 0.459 | 5.97
CGTCCAAGGTCAGCAGGTCAGTAAAAGCGACGTG | 2.72 | 3.62 | 0.159 | -0.726 | 3.33 | 3.43 | 0.607 | 4.46 | 0.549 | 5.51 | 4.97 | 6.32 | 6.68 | 2.49 | 5.07 | 3.97 | 2.48 | 1.81
CCTCGGAGGACAGAAGGTCAGAGCAGTCCGCTTT | 0.416 | 0.276 | -1.6 | -1.82 | 1.18 | 2.83 | -0.373 | 2.41 | 0.42 | 3.25 | 3.7 | 3.53 | 3.41 | 0.444 | 2.16 | 2.67 | -0.117 | 0.311
TAAACAGGGTCAAAGGCCAGAGTACGAATGTCGA | 3.53 | 5.43 | 2.69 | 2.41 | 3.24 | 4.51 | 0.672 | 6.19 | 0.87 | 4.33 | 3.41 | 5.73 | 4.81 | 3.1 | 7.01 | 3.51 | 0.558 | 3.45
CCTTACGGGTCATTCCAGGTTATAGCATCGGAGT | 2.86 | 3.39 | 0.145 | -0.0638 | 1.34 | 5.52 | 0.529 | 3.91 | 0.74 | 3.51 | 3.03 | 4.52 | 4.25 | 2.86 | 5.2 | 5.12 | 0.692 | 2.59
CGAACGAGGGAATGAGTTGATAGCAAATGCCGAT | -0.446 | -0.487 | -0.561 | 0.167 | -0.451 | -0.632 | -0.33 | -0.875 | -0.143 | -0.567 | -0.933 | -0.383 | 0.11 | -0.064 | -0.465 | -0.489 | -0.692 | 0.188
CCTACTGGGCCAAAAAGGTCATGGATGCCGATAA | 3.31 | 4.16 | 0.474 | -0.298 | 4.05 | 4.81 | 0.732 | 5.53 | 1.87 | 4.27 | 1.31 | 5 | 4.57 | 0.231 | 5.58 | 3.41 | 1.05 | 1.81
ACAGACAGGTGAGTGAAGGTAGCTCAGCTGGACG | 0.722 | 0.62 | -0.147 | -1.08 | -0.296 | -0.618 | -0.525 | -0.193 | -0.484 | 0.202 | -0.151 | -0.00932 | 0.0793 | -0.355 | 0.135 | 0.263 | -0.539 | -0.688
TCGAGTAGTTTACCAATGGGGCATTCAGCTTTCT | 0.933 | -0.146 | -0.382 | 0.0492 | -0.418 | -0.0619 | -0.235 | 0.338 | -0.982 | 0.0508 | 0.239 | -0.401 | -0.51 | 0.878 | -0.356 | -0.217 | -0.644 | -0.305
AATACAGGATCATCGTAGGCCAGAGTACGCACAG | -0.0409 | 0.414 | 0.728 | 0.381 | 0.342 | 0.111 | 0.257 | 0.723 | 0.87 | 0.16 | 0.484 | 0.381 | 0.569 | 0.155 | 0.54 | 1.59 | -0.259 | 0.692
AGTCAAAGTTCACTAGGTAACGTAAGATTCAGCT | 2.87 | 5.16 | 1.07 | 1.01 | 2.38 | 3.71 | 2.66 | 2.74 | 0.986 | 4.72 | 3.81 | 4.81 | 5.08 | 4.23 | 3.76 | 2.22 | 0.232 | 3.29

Source: the supplement of paper PMC6555819
